Measurements published in publication PMC5540273 (PLoS ONE, 2017).

What was measured:
Details in all cases: concentration: 1 μM, replicates: in singlicate; n = 1
[1] = tested on: MTOR
[2] = tested on: MUSK
[3] = tested on: MYLK2
[4] = tested on: MYLK4
[5] = tested on: MYLK
[6] = tested on: MYO3A
[7] = tested on: MYO3B
[8] = tested on: T1, NDR1
T1 construct: gene STK38

[9] = tested on: NDR2
[10] = tested on: NEK10
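Further: KINOMEscan kinase panel screen.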

COc1ccc(CNC(=O)NC2CCN(c3ccnc(Nc4ccc(F)cc4)n3)CC2)cc1 [GSK1379788]
%Inh [1]: 18%
%Inh [2]: 0%
%Inh [3]: 0%
%Inh [4]: 5%
%Inh [5]: 5%
%Inh [6]: 40%
%Inh [7]: 0%
%Inh [8]: 7%
%Inh [9]: 16%
%Inh [10]: 3%

COc1cc(Nc2nccc(N3CCC(NC(=O)Nc4cccc(C(C)=O)c4)C3)n2)cc(OC)c1OC (stereo not shown) [GSK1379753]
%Inh [1]: 0%
%Inh [2]: 18%
%Inh [3]: 7%
%Inh [4]: 1%
%Inh [5]: 17%
%Inh [6]: 6%
%Inh [7]: 0%
%Inh [8]: 8%
%Inh [9]: 0%
%Inh [10]: 20%

CCn1c(-c2nonc2N)nc2c(C#CC(C)(C)O)ncc(OCCCCN)c21.O=C(O)C(F)(F)F.O=C(O)C(F)(F)F [GSK507274]
%Inh [1]: 19%
%Inh [2]: 15%
%Inh [3]: 48%
%Inh [4]: 0%
%Inh [5]: 0%
%Inh [6]: 12%
%Inh [7]: 5%
%Inh [8]: 7%
%Inh [9]: 0%
%Inh [10]: 15%

Cl.c1ccc(-c2ccc3c(Nc4ccc5[nH]ncc5c4)ccnc3c2)nc1 [GW440137]
%Inh [1]: 7%
%Inh [2]: 7%
%Inh [3]: 5%
%Inh [4]: 11%
%Inh [5]: 26%
%Inh [6]: 36%
%Inh [7]: 0%
%Inh [8]: 8%
%Inh [9]: 10%
%Inh [10]: 1%

NCCCC(NC(=O)c1cc(Br)c(-c2ccnc3[nH]ccc23)s1)c1ccccc1.O=C(O)C(F)(F)F.O=C(O)C(F)(F)F (stereo not shown) [GSK1287544]
%Inh [1]: 3%
%Inh [2]: 8%
%Inh [3]: 30%
%Inh [4]: 99.6%
%Inh [5]: 23%
%Inh [6]: 0%
%Inh [7]: 0%
%Inh [8]: 95.7%
%Inh [9]: 86%
%Inh [10]: 20%

COc1cc(Nc2nccc(-c3c(-c4cccc(NC(=O)c5c(F)cccc5F)c4)nn4ccccc34)n2)cc(OC)c1OC [GSK323521]
%Inh [1]: 33%
%Inh [2]: 23%
%Inh [3]: 91.6%
%Inh [4]: 5%
%Inh [5]: 8%
%Inh [6]: 26%
%Inh [7]: 100%
%Inh [8]: 22%
%Inh [9]: 0%
%Inh [10]: 10%

COc1ccc(Nc2nccc(N3CCC(NC(=O)Nc4cccc(OC)c4)C3)n2)cc1 (stereo not shown) [GSK1379742]
%Inh [1]: 10%
%Inh [2]: 8%
%Inh [3]: 14%
%Inh [4]: 0%
%Inh [5]: 2%
%Inh [6]: 0%
%Inh [7]: 0%
%Inh [8]: 0%
%Inh [9]: 0%
%Inh [10]: 0%

CN(C)Cc1ccc(-c2ccc3c(Nc4ccc(Oc5ccccn5)cc4)ccnc3c2)o1 [GW567148]
%Inh [1]: 8%
%Inh [2]: 0%
%Inh [3]: 0%
%Inh [4]: 0%
%Inh [5]: 4%
%Inh [6]: 0%
%Inh [7]: 0%
%Inh [8]: 6%
%Inh [9]: 0%
%Inh [10]: 13%

Cc1ccc(S(=O)(=O)Nc2ccc(Nc3nccc(Nc4cccc5[nH]ncc45)n3)cc2)cc1 [GSK581271]
%Inh [1]: 5%
%Inh [2]: 12%
%Inh [3]: 17%
%Inh [4]: 50%
%Inh [5]: 0%
%Inh [6]: 9%
%Inh [7]: 0%
%Inh [8]: 0%
%Inh [9]: 0%
%Inh [10]: 3%

CN1CCN(Cc2cccc(-c3ccc4c(Nc5ccc(Oc6ccccc6)cc5)ccnc4c3)c2)CC1 [GW578342]
%Inh [1]: 15%
%Inh [2]: 17%
%Inh [3]: 0%
%Inh [4]: 0%
%Inh [5]: 13%
%Inh [6]: 28%
%Inh [7]: 0%
%Inh [8]: 14%
%Inh [9]: 25%
%Inh [10]: 0%

O=C(Nc1cccc(-c2nn3ccccc3c2-c2ccnc(Nc3cccc(C(F)(F)F)c3)n2)c1)c1c(F)cccc1F [GSK292658]
%Inh [1]: 0%
%Inh [2]: 10%
%Inh [3]: 0%
%Inh [4]: 0%
%Inh [5]: 0%
%Inh [6]: 0%
%Inh [7]: 0%
%Inh [8]: 0%
%Inh [9]: 0%
%Inh [10]: 0%

CN1CCN(CCCNc2nccc(-c3c(-c4ccc(F)cc4)nn4cc(C(F)(F)F)ccc34)n2)CC1 [GW621581]
%Inh [1]: 0%
%Inh [2]: 0%
%Inh [3]: 8%
%Inh [4]: 0%
%Inh [5]: 0%
%Inh [6]: 0%
%Inh [7]: 0%
%Inh [8]: 10%
%Inh [9]: 0%
%Inh [10]: 10%

Cc1ccc(C(=O)Nc2ccc(Nc3ccnc4cc(-c5nccs5)ccc34)cc2O)cc1.Cl [GW494702]
%Inh [1]: 6%
%Inh [2]: 4%
%Inh [3]: 11%
%Inh [4]: 0%
%Inh [5]: 0%
%Inh [6]: 34%
%Inh [7]: 6%
%Inh [8]: 2%
%Inh [9]: 9%
%Inh [10]: 0%

C[C@@H]1CC[C@@H](C(=O)Nc2ccccc2)CN1c1cc(-c2ccc3c(N)n[nH]c3c2)nc(N)n1 [GSK2286062]
%Inh [1]: 0%
%Inh [2]: 0%
%Inh [3]: 0%
%Inh [4]: 5%
%Inh [5]: 15%
%Inh [6]: 33%
%Inh [7]: 0%
%Inh [8]: 13%
%Inh [9]: 0%
%Inh [10]: 7%

COc1cc(Nc2ncc3c(C)nc(-c4cc5ccccc5[nH]4)n3n2)cc(OC)c1OC [GW869516]
%Inh [1]: 14%
%Inh [2]: 47%
%Inh [3]: 0%
%Inh [4]: 39%
%Inh [5]: 0%
%Inh [6]: 0%
%Inh [7]: 0%
%Inh [8]: 10%
%Inh [9]: 0%
%Inh [10]: 0%

COC(=O)Nc1nc2ccc(Oc3ccc(NC(=O)Nc4cc(C(F)(F)F)ccc4F)cc3)cc2n1C.Cl [GW692089]
%Inh [1]: 28%
%Inh [2]: 98.5%
%Inh [3]: 36%
%Inh [4]: 0%
%Inh [5]: 0%
%Inh [6]: 17%
%Inh [7]: 0%
%Inh [8]: 24%
%Inh [9]: 45%
%Inh [10]: 1%
